# Measured values reported in PubChem BioAssay.
# Values without a mark were called inactive. Calls of active or inactive are those of the source.
# Experiment: PSAC antagonists in infected red cells, primary screen, cell-based, P. falciparum Indochina, OD700, 1 h (AID 1154)
# Details: P. falciparum Indochina infected RBC osmotic lysis, higher = more signal, called active from +8 up or from −8 down
row,Compound,z-score
1,CCC(CC)C(O)C1C=CC2C(=O)N(C)C(=O)C2N1N1CCCCC1 (centres undefined),1.41
2,COc1cc2c(cc1O)C(c1ccc(CN3CCCC3)cc1)N(Cc1ccc([N+](=O)[O-])o1)CC2 (centres undefined),23.1 (active)
3,COc1cc(OC)c(C(O)C2C=CC3C(=O)N(c4ccccc4)C(=O)C3N2Nc2ccccc2F)cc1Br (centres undefined),7.23
4,NC(=O)N1C(=O)C2C(C1=O)C1C=C(CCCO)C2C(c2ccc(CN3CCCC3)cc2)N1Cc1cccc(OC(F)(F)F)c1 (centres undefined),1.86
5,CC(C)C[C@H]1NC(=O)[C@@]23C(=O)N[C@@H](Cc4ccccc4)C2[C@H](C)[C@@]2(C)O[C@H]2C3/C=C/C/C=C\CNC(=O)[C@@H]2CCCN2C1=O (some centres undefined),0.0869
6,COC(=O)[C@@]1(Cc2ccc(F)cc2)[C@H]2c3cc(C(=O)N(C)C)n(CCn4cc([N+](=O)[O-])nc4C)c3C[C@H]2CN1C(=O)c1ccccc1,0.496
7,C=CC[C@]1(C(=O)NCCCOC)N=C(c2ccc(OCCCO)cc2)O[C@H]1c1ccccc1,12.3 (active)
8,COCCOC(=O)N1C(=O)[C@@]2(c3cc(C#CC4=CCCCC4)ccc31)[C@H](c1ccccc1OCCO)N1[C@H](c3ccccc3)[C@H](c3ccccc3)OC(=O)[C@H]1[C@@H]2C(N)=O,2.66
9,CC(C)C[C@@H]1NC(=O)[C@@]23C(=O)N[C@@H](Cc4ccccc4)C2[C@H](C)[C@@]2(C)O[C@H]2C3/C=C/C/C=C\CNC(=O)[C@@H](CC(C)C)NC1=O (some centres undefined),1.44
